Holding throughout (experiment): NCI-60 one-dose screen, 48 h (100 = growth as untreated, 0 = no growth, -100 = all killed)
For experiment [1], the system named is SK-MEL-2 melanoma. The note with it: 10 µM unless noted.
In experiment [2] the test system is EKVX NSCLC. The note with it: 10 µM unless noted.
In experiment [3] the test system is SN12C renal. Particulars: 10 µM unless noted.
The test system of experiment [4] is UO-31 renal. The note with it: 10 µM unless noted.
Experiment [5] deals with TK-10 renal. Particulars: 10 µM unless noted.
Experiment [6] has as its system A498 renal. Particulars: 10 µM unless noted.
Experiment [7] deals with CCRF-CEM leukemia. Particulars: 10 µM unless noted.
For experiment [8], the system named is MOLT-4 leukemia. The note with it: 10 µM unless noted.
The subject of experiment [9] is SR leukemia. The note with it: 10 µM unless noted.
Experiment [10] concerns RPMI-8226 leukemia. The note with it: 10 µM unless noted.
For experiment [11], the system named is OVCAR-8 ovarian. Particulars: 10 µM unless noted.
In experiment [12] the test system is OVCAR-5 ovarian. Particulars: 10 µM unless noted.
Experiment [13] has as its system OVCAR-4 ovarian. Particulars: 10 µM unless noted.
For experiment [14], the system named is SK-OV-3 ovarian. The note with it: 10 µM unless noted.
Experiment [15] relates to IGROV1 ovarian. The note with it: 10 µM unless noted.
Experiment [16] concerns OVCAR-3 ovarian. Particulars: 10 µM unless noted.
For experiment [17], the system named is HS 578T breast. The note with it: 10 µM unless noted.
The test system of experiment [18] is NCI/ADR-RES ovarian. Particulars: 10 µM unless noted.
Experiment [19] deals with ACHN renal. Particulars: 10 µM unless noted.
Experiment [20] concerns CAKI-1 renal. Particulars: 10 µM.

Compounds without any hit were thinned out: in the full panel of roughly 83,000, 20% have a hit.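 Plates (96-well) were seeded with cells, treated with compound at one concentration, and incubated for 48 hours before percent growth was determined.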 A number with no mark means an inactive call. The source made the active and inactive calls. Rule for the calls: active = growth percent below 10; inactive = the rest.

As for `COc1cc(-c2nc(N)n(CC(=O)Nc3ccc(/C(C)=N\O)cc3)n2)cc(OC)c1OC`, the growth was 92.1% in [1]; 106% in experiment [2]; 96% in experiment [3]; 79.5% in experiment [4]; 90.9% in experiment [5]; 89.8% in [6]. In addition, the growth was 84.5% in experiment [7]; 91.6% in experiment [8]; 83% in experiment [9]; 94.3% in experiment [10]; 74.3% in experiment [11]; 114% in [12]. Further, the growth in [13] was 112%; in experiment [14], 87.9%; in [15] it was 96.8%; in experiment [16], 106%; in [17] it was 82.1%; in [18] it was 105%.
As to `CCc1c(C)c2cc(-n3c(-c4ccc(OC)cc4)csc3=N)c(O)c(C)c2oc1=O`, the growth in experiment [1] is 10.7%; in experiment [2] it was 19.4%; in [3], 10.2%; in experiment [4], 14.3%; in experiment [5], 64.7%; in experiment [6], 17.1%. Further, the growth is 7.21% (active) in experiment [7]; 6.48% (active) in experiment [8]; 3.54% (active) in [9]; -9.39% (active) in experiment [10]; 17.9% in experiment [11]; 44% in experiment [12]. For the same compound, the growth was 12.3% in experiment [13]; 25.1% in [15]; 9% (active) in experiment [16]; 24.5% in experiment [17]; 11.4% in experiment [18].
As for `O=C(O)c1ccc(-n2cc(/C=N/Nc3ccc(F)cc3)c(-c3cccc(C(F)(F)F)c3)n2)cc1`, the growth in experiment [1] is 70.1%; in experiment [2], 70.8%; in experiment [3], 86.9%; in experiment [4] it was 45.6%; in experiment [5], 91.9%; in [6], 69%. The growth in experiment [7] is 33.7%; in [8] it was 36.5%; in experiment [9], 87%; in [10], 47.2%; in [11], 78.4%; in experiment [12], 78.2%. For the same compound, the growth in [13] was 92.4%; in [14], 94.6%; in [15] it was 74.8%; in experiment [16], 70.8%; in experiment [17] it was 89.2%; in experiment [18], 65.2%.
As for `O=[N+]([O-])c1ccccc1NC1c2ccccc2Oc2ccccc21`, the growth is 57% in experiment [1]; 78.2% in [2]; 92.9% in experiment [3]; 60.8% in experiment [4]; 71.2% in experiment [19]; 45.6% in experiment [20]. Also, the growth in experiment [6] was 10.7%; in experiment [7] it was 42.9%; in experiment [8], 13.8%; in experiment [9], 2.25% (active); in [10], 69.5%; in [11], 72.9%. In addition, the growth in experiment [12] was 76.8%; in experiment [13], 98.7%; in experiment [14], 76.9%; in experiment [15], 49.3%; in experiment [16], 3.28% (active).
For `O[C@@H]1CCO[C@H](c2ccc3ccccc3c2)C1`, the growth is 96% in experiment [1]; 102% in experiment [2]; 101% in experiment [3]; 93.4% in [4]; 93.9% in [5]; 73.3% in experiment [6]. The growth in [7] was 103%; in experiment [8], 99.1%; in experiment [9], 95.7%; in [11], 106%; in [12] it was 110%; in experiment [13] it was 105%. The growth in experiment [14] is 108%; in experiment [15] it was 107%; in experiment [16], 106%; in experiment [17], 100%.
For `COc1cc(/C=C2/Oc3cc4occc4c(OC)c3C2=O)ccc1OCC(=O)Nc1ccncc1`, the growth in experiment [1] is 102%; in [2] it was 97.4%; in experiment [3] it was 104%; in experiment [4], 70.3%; in experiment [5] it was 127%; in [6], 111%. Further, the growth in experiment [7] was 103%; in experiment [8], 110%; in experiment [9], 102%; in [11], 104%; in experiment [12] it was 113%; in [13], 111%. Further, the growth in [14] is 93.1%; in [15] it was 96.3%; in experiment [16] it was 99.8%; in experiment [17], 95.1%; in [18], 107%.
Turning to `COc1ccc2c(c1)OC(N)=C(C#N)C2c1ccc(F)cc1` (stereo unspecified), the growth was 18.5% in experiment [1]; 44.8% in experiment [2]; 43.8% in experiment [3]; 41.8% in experiment [4]; 69.5% in experiment [5]; -3.77% (active) in experiment [6]. The growth in experiment [7] is 12.6%; in [8], 28.3%; in [9], 18.1%; in [10] it was 6.87% (active); in [11] it was 34.4%; in experiment [12], 56.4%. Besides, the growth in experiment [13] was 69%; in experiment [14], 16.6%; in [15], 53.1%; in experiment [16] it was 16.9%; in [17], 18.8%; in experiment [18] it was 26%.
Take `Cc1cccc(CC(=O)c2ccccc2)n1`: the growth is 96.7% in experiment [1]; 79.2% in experiment [2]; 94.5% in experiment [3]; 81.5% in [4]; 95.6% in experiment [5]; 74.3% in experiment [6]. Further, the growth in experiment [7] was 71.8%; in experiment [8] it was 90.5%; in experiment [9] it was 94.4%; in experiment [10], 89.4%; in experiment [11], 91.8%; in experiment [12], 83.8%. Moreover, the growth is 90% in experiment [13]; 92.2% in [14]; 97% in [15]; 105% in [16]; 91% in experiment [17]; 75.7% in [18].
On to `FC(F)(F)c1cccc([Si](F)(c2cccc(C(F)(F)F)c2)c2cccc(C(F)(F)F)c2)c1`, for which the growth in experiment [1] is 87.6%; in experiment [2], 66.1%; in [3], 74%; in [4], 49%; in experiment [5] it was 73.9%; in [6] it was 90.4%. Moreover, the growth is 65.5% in experiment [7]; 61.6% in experiment [8]; 74% in experiment [9]; 52.3% in [10]; 91.5% in [11]; 91.3% in experiment [12]. The growth is 65.9% in experiment [13]; 82.5% in [15]; 68% in experiment [16]; 85.3% in experiment [17]; 72.6% in [18].
